In all, about 33,000 sequences were measured (“E-score (-0.5 to 0.5)”: median about -0.054, highest 2% from about 0.39 on). The sample holds the highest values, similar sequences and a random draw of the others, so the mix is not that of the screen.
These sequences were tested against Ylr278c (UniProt Q05854) (assay: PBM E-score (8-mer binding enrichment) (E-score (-0.5 to 0.5)); higher = stronger / more preferred TF binding). Conditions: protein concentration: 200 nM; construct: GST-DNA-binding domain.
Procedure, shortened: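 E-scores (a modified Wilcoxon-Mann-Whitney statistic) were assigned by the Universal PBM Analysis Suite to every ungapped eight-base word pooled with its reverse complement. The input came from universal all-10-mer Agilent arrays made double-stranded by primer extension and probed with GST-tagged yeast transcription factors at about 100-200 nM. Fluorescent anti-GST detected bound protein, and masliner normalised the scans.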

Chain of UniProt Q05854 (Q05854 whole entry, the tested form may be a part): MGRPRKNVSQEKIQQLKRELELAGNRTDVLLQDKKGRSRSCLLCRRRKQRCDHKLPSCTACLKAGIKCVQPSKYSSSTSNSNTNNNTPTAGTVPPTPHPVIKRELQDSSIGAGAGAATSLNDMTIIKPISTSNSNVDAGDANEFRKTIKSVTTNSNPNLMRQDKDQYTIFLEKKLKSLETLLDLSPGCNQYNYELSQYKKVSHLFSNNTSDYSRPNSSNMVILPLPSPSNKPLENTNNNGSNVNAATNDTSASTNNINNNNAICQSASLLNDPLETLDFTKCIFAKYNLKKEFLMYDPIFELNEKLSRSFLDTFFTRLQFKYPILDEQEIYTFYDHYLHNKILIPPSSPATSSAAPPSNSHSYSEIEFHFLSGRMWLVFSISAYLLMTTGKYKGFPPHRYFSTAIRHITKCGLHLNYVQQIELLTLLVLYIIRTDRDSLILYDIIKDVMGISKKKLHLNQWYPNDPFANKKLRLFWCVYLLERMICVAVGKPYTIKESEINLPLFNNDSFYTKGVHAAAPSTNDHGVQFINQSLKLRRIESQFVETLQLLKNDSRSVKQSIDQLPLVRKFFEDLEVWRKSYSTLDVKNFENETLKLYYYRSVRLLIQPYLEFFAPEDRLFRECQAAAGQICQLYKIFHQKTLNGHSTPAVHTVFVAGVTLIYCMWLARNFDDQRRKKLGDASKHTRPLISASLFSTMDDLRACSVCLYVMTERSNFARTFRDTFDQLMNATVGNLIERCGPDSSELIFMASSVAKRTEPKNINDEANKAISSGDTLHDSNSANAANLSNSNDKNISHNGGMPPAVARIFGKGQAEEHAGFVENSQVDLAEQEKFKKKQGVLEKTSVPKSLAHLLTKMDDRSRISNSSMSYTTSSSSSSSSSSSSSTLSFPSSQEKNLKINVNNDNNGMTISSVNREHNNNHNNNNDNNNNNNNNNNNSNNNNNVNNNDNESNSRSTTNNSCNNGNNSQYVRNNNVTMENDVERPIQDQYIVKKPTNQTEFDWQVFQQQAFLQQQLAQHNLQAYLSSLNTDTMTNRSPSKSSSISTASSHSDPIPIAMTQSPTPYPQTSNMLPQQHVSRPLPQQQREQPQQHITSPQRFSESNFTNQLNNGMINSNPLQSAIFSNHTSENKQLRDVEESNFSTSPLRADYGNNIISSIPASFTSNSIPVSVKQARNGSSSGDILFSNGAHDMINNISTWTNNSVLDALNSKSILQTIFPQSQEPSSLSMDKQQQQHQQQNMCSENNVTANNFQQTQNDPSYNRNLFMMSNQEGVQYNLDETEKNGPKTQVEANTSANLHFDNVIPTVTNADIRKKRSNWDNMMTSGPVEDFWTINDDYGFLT

Sequence	PBM E-score
CACTTGCC	0.0403
AAGCTTGA	-0.0383
AGTTGGTA	-0.238
AACTCTTC	-0.204
GCGCGGAA	0.387
TATCCTGA	-0.121
GCTCCGCC	0.382
ATCCCGGC	0.391
AATCTTGA	-0.172
CGACTATA	-0.0135
AACCGAAT	0.133
CTGAGGGC	-0.251
AATTAGCT	0.0507
GGATCGGA	0.438
CAGGGGGC	-0.125
ATCTGACG	-0.134
AGGATTTA	0.00139
CGGAATTA	0.466
TCAGCACA	-0.175
GTCTCCTA	-0.166
CAATGCCG	0.365
GGGCCGAA	0.198

Sequence	PBM E-score
ACCAGAGT	-0.219
GCTTGGCA	-0.34
CAGAGAAG	-0.15
ACCGGCGG	0.402
AACACCTC	-0.251
TCCGGCAA	0.431
CGCGCAAG	0.0504
CGGACCCC	0.365
CGGGGTTA	0.437
AGAGTTGG	-0.115
GTACAACA	0.014
CAGGAAAA	0.00343
ATCGCGTC	-0.0429
ACAACCGT	-0.251
CACCGGGA	0.352
AGATCCGC	0.37
AAGGTCCA	-0.124
TAACCGGA	0.431
GCCGGTAA	0.341
CTTGACAC	-0.193
GGCGCGGA	0.352
CTCCGGAA	0.479

Sequence	PBM E-score
CTCTTTTC	-0.0672
GTGGAGCA	-0.158
TGTCCAAA	-0.0727
TATTGAAA	0.0175
ACGCAGAA	-0.0444
CCTCCGGC	0.448
CTCCAGCA	-0.256
CCCGCCGA	0.334
CTTCGGAC	0.399
AAAAGGTG	-0.196
GCGTCTTA	-0.209
CAGATAAC	0.123
CATGCGGA	0.317
ACGAACCA	-0.125
AAATCGGA	0.43
GACGCACA	0.146
CTCGGATA	0.215
CGGGAGCC	0.0673
GTAGCGAC	-0.186
AAGCAATT	-0.0901
CACTAAAG	-0.169
CGGATTCC	0.427

Sequence	PBM E-score
AATTTCGT	-0.0607
AGCGTCTC	0.0181
CATTCCGG	0.384
AGGTTCAG	0.0375
CTCCGCGC	0.429
AGTCTCCA	-0.312
CCTGATCG	-0.0211
CACCGGTC	0.183
ACAGGAGC	-0.0789
AGCTCCTC	-0.144
AATCCGCG	0.323
CCGCACAC	0.0213
AATTTGAG	-0.15
CTCCGGTC	0.455
AAAGAGTG	-0.158
ATTCCCGG	0.411
CGAGACCG	0.233
CGCCGGCA	0.39
ACTCGGCG	0.256
TCTTATCA	0.0183
